MITF inh – inhibitors of human MITF; 650,000 compounds, 0.91% hits; inhibition, % at 2.6 µM; O75030; AID 1259374; AlphaScreen MITF homodimerization, bead proximity signal; in the data active = inhibition above about 50%;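 note: 0% = vehicle wells with protein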
Target sequence (O75030 whole entry, looked up): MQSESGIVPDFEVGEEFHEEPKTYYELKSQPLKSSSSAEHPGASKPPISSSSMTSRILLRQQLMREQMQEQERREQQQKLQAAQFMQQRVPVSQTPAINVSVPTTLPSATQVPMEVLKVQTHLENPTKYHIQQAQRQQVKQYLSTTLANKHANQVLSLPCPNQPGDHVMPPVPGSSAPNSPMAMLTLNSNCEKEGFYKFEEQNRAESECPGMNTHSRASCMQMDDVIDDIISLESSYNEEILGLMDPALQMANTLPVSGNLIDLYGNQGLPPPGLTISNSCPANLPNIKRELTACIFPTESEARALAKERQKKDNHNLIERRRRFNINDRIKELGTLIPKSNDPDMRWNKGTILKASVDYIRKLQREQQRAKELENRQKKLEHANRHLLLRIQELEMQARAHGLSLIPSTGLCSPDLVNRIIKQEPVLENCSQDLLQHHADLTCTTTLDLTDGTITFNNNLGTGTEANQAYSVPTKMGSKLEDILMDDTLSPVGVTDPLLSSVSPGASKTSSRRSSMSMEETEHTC
TEAD-YAP inh – TEAD-YAP interaction inhibition. HEK-TIYL cells, TEAD-Gal4/YAP UAS-luciferase luminescence. inhibition, % at 9.12 µM. 640,000 compounds, 1.4% hits. AID 1259422; in the data active = inhibition above about 32%;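 note: 0% = median of test compound wells and 100% = reference inhibitor wells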
GPR151 activ – activators of human GPR151; PathHunter beta-arrestin GPR151 cells, luminescence; Q8TDV0; 650,000 compounds, 1% hits; AID 1508602; activation, % at 11.2 µM; in the data active = activation above about 4.9%;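 note: 0% = median of compound wells and 100% = cells with positive control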
FBW7 activator – human FBW7 E3 ligase activation, primary screen; Q969H0; AlphaScreen FBW7–phospho-cyclin E peptide binding, activator screen; normalized activity (activation), % at 26.1 µM; 650,000 compounds, 0.13% hits; in the data active = normalized activity above about 1.9%;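 note: purified mutant Fbw7 with reduced substrate affinity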
MITF confirm – human MITF inhibition, confirmation; inhibition, % at 2.6 µM; AID 1259372; 4,700 compounds, 16% hits; shares compounds with MITF inh; AlphaScreen MITF homodimerization, biotin/His-MITF beads;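 active = inhibition above a cutoff derived from the DMSO control wells, cut at about 28% in these data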;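 note: 0% = MITF dimer wells with DMSO only; inhibitors lower the bead chemiluminescence by keeping MITF from dimerizing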
AlphaScreen DR – AlphaScreen optical interference, dose response counter-screen; 480 compounds, 6% hits; AlphaScreen optical interference counterscreen, cell-free; IC50, µM; shares compounds with MITF inh; call rule not given here
AlphaScreen intf2 – optically interferes with AlphaScreen signal; shares compounds with MITF inh; LysRS AlphaScreen counterscreen, signal interference, triplicate; inhibition, % at 2.6 µM; 4,700 compounds, 7.6% hits;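 active = inhibition above a cutoff derived from the DMSO control wells, cut at about 30% in these data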
* = called active by the depositor; nt = no result given. The list is not random: actives were taken first. Their share in the collection is about 3.5%.

SMILES | MITF inh | TEAD-YAP inh | GPR151 activ | FBW7 activator | MITF confirm | AlphaScreen intf2 | others
O=c1c2cc3c(nc2[nH]c(=S)n1Cc1ccccc1)CCCC3 | 7 | -13 | 1 | 0 | nt | nt
O=C(O)CNCc1nc2ccccc2[nH]1 | 81* | -4 | -1 | -2 | 76* | 100*
CCSc1ccccc1C(=O)NCc1ccc2c(c1)OCO2 | 75* | 10 | -1 | 0 | 8 | 17
CS(=O)(=O)c1ccc(-c2ccnc(Nc3ccc(-n4ccnn4)cc3)n2)cc1 | 14 | 11 | 1 | 0 | nt | nt
COc1cc(CN2CCN(Cc3ccccc3)CC2)cc2c1OCO2 | 78* | -1 | 0 | 0 | 7 | -2
CCc1ccc(NC(=O)CSc2nnc(-c3ccncc3)n2CCCN(C)C)cc1 | 88* | 3 | -1 | 0 | 8 | 12
O=C(NC1CCCc2ccccc21)c1cc2c(s1)CS(=O)(=O)C2 (stereo unspecified) | -4 | -7 | 0 | 0 | nt | nt
CCN1CCN(CC(=O)N/N=C/c2ccc(Cl)c(Cl)c2)CC1 | 68* | -4 | 3 | 0 | -6 | 3
O=C(CCCCC(=O)n1nnc2ccccc21)n1nnc2ccccc21 | -8 | -7 | 2 | 0 | nt | nt
COc1cccc(CN2CCN(C3CCC(C)CC3)CC2)c1 (stereo unspecified) | 70* | -8 | 0 | 0 | -5 | -2
Cc1cccnc1Nc1nc(-c2cccs2)cs1 | -6 | -64 | -1 | 0 | nt | nt
O=C(CCC(=O)Nc1ccc(Cl)cc1)Nc1ccc(Cl)cc1 | -9 | 1 | -1 | 0 | nt | nt
CCOC(=O)c1c(NC(=S)NCc2ccccc2)sc2c1CC(C)CC2 (stereo unspecified) | -1 | -19 | 1 | 0 | nt | nt
COCCCN1C(=O)c2[nH]nc(-c3ccccc3O)c2C1c1ccc(Cl)cc1 (stereo unspecified) | 0 | 12 | 0 | 0 | nt | nt
Cc1cc(-n2cccn2)ccc1CN1CCN(C2CCCCC2)C(CCO)C1 (stereo unspecified) | 1 | 6 | 2 | 0 | nt | nt
CCOc1cc(CN2CCN(Cc3ccc(CC)cc3)CC2)ccc1OC | 59* | 1 | 0 | 0 | 5 | -9
COc1ccc(CNC(=O)CNC(=S)N(Cc2ccccc2)Cc2cccnc2)cc1 | 10 | 5 | 2 | 0 | nt | nt
Brc1ccc(CN2CCN(c3ccccn3)CC2)cc1 | 53* | 9 | 0 | 0 | -2 | 3
C[C@H](NC(=O)c1ccccc1)C(=O)OCC(=O)Nc1cc(Cl)ccc1C#N | -11 | 10 | 1 | 0 | nt | nt
CCOc1cccc(C2C(C(=O)OCCOC)=C(C)NC3=C2C(=O)CC(c2ccc(OC)c(OC)c2)C3)c1 (stereo unspecified) | 2 | 10 | 0 | 0 | nt | nt
CC(=O)C1=C(C)NC(SCC(=O)O)=C(C#N)C1c1ccccc1 (stereo unspecified) | 14 | -8 | 0 | 0 | nt | nt
CCOC(=O)c1c(C)n(-c2ccc(C)cc2)c2ccc(OCC(O)CN3CCN(CCO)CC3)cc12 (stereo unspecified) | 86* | -6 | -1 | 0 | 17 | 6
COCCCNCCOc1ccc2ccccc2c1Br | 59* | -4 | 0 | 0 | 7 | 18
O=C1/C(=C\c2cccnc2)Oc2cc(O)ccc21 | -29 | 9 | 1 | 0 | nt | nt
Cn1cc(-c2ccc3cnc(Nc4ccc(-n5cnc(C(C)(C)C)n5)cc4)nc3c2)cn1 | -5 | 14 | 1 | 0 | nt | nt
SMILES | MITF inh | TEAD-YAP inh | GPR151 activ | FBW7 activator | MITF confirm | AlphaScreen intf2 | others
CCOC(=O)N1CCN(c2cc(N3CCCC3)c(F)cc2[N+](=O)[O-])CC1 | 7 | 11 | -2 | 0 | nt | nt
Cc1onc(-c2ccccc2)c1C(=O)Nc1sc2c(c1C#N)CCC(C)C2 (stereo unspecified) | 11 | 10 | 0 | 0 | nt | nt
CCCC(CCC)c1nc2ccncc2[nH]1 | 52* | -5 | 4 | 0 | -1 | 7
O=C1N[C@@H](Cc2ccc(O)cc2)C(=O)N2CCN(C(=O)NCc3ccccc3)C[C@H]12 | 64* | 4 | -2 | 0 | 69* | -1 | AlphaScreen DR=>6.5
O=C(c1ccncc1)N1CCN(C2CCCCCC2)CC1 | 82* | -1 | 2 | 0 | -2 | 0
O=C(COC(=O)/C=C/c1ccco1)NCc1ccco1 | 63* | -3 | -2 | 0 | 64* | -1 | AlphaScreen DR=>6.6
O=C1OC(c2cc(C3=N/C(=C\c4ccccc4)C(=O)O3)cc(C3=N/C(=C/c4ccccc4)C(=O)O3)c2)=N/C1=C\c1ccccc1 | 58* | 9 | 0 | 0 | 30* | 5
CCN(CCN(C)C)Cc1ccc(F)cc1F | 60* | 1 | 0 | 0 | -6 | -2
CC(=O)Nc1ccc(Nc2c(C)c(C)nc3ncnn23)cc1 | -7 | -1 | -1 | 0 | nt | nt
CCOc1cccc(N(CCCN2C(=O)c3cccc4cccc(c34)C2=O)C(=O)c2ccc(C(=O)c3ccccc3)cc2)c1 | -3 | 0 | 2 | 0 | nt | nt
Cc1ccc(C(=O)Nc2cccc([N+](=O)[O-])c2C)o1 | 1 | -8 | 0 | 0 | nt | nt
CCOC(=O)C1=C(N)OC(C)=C(C(C)=O)C1c1ccccc1[N+](=O)[O-] (stereo unspecified) | 5 | -3 | -1 | 0 | nt | nt
O=C(COc1ccccc1)Nc1ccccn1 | 1 | 21 | -4 | 0 | nt | nt
O=C(OC1(C(F)(F)F)C(=O)Nc2cc3c(cc21)OCO3)c1ccc(Cl)nc1 (stereo unspecified) | 81* | -3 | 0 | 0 | 71* | -25 | AlphaScreen DR=>7.1
C/C(=N\NC(=O)c1cccc(Cl)c1)c1ccc([N+](=O)[O-])o1 | 19 | -13 | -1 | 1 | nt | nt
N#Cc1c(SCC(=O)O)nc2c(c1-c1ccco1)CCC2 | 60* | -6 | 1 | -1 | 72* | 20 | AlphaScreen DR=>6.9
C=CCN(C)C(=O)c1cn2ccsc2n1 | 16 | -11 | 0 | 0 | nt | nt
C[C@H]1CC[C@H]2C(=O)O[C@H](CO)CN2[C@@H]1c1ccc(Br)cc1 | 5 | nt | -1 | 0 | nt | nt
COc1cc(Nc2nc(-c3ccc(C(=O)N4CCN(C)CC4)cc3)nc3c2ncn3C(C)C)cc(OC)c1OC | -1 | 30 | 0 | 0 | nt | nt
Cc1nc(C)n(-c2ccc(Nc3cc(-n4cc(N(c5cccnc5)c5cccnc5)cn4)ccn3)cc2)n1 | 51* | -1 | -1 | 1 | 52* | 0 | AlphaScreen DR=>6.5
COC(CNc1cc(-c2ccccn2)nc(-c2ccccn2)n1)OC | 114* | 22 | 0 | -1 | 116* | 100*
Cc1ccc(NC(=O)c2nnn(Cc3ccc(Br)cc3F)c2N)cc1 | -6 | -7 | 1 | 0 | nt | nt
COc1ccc(OCCOc2ccc(/C=C3/C(=N)N4OC(C)=CC4=NC3=O)cc2OC)cc1 | 22 | 1 | 1 | 0 | nt | nt
Cc1cc(NC(=O)c2ccc(Br)cc2)ccc1O | 75* | 80* | 0 | 0 | 17 | 14
COc1ccc([N+](=O)[O-])cc1Nc1cnn(C23CC4CC(CC(C4)C2)C3)c(=O)c1Cl | 51* | -6 | -1 | 1 | 5 | 13
SMILES | MITF inh | TEAD-YAP inh | GPR151 activ | FBW7 activator | MITF confirm | AlphaScreen intf2 | others
COc1cc(OC)c(NC(=O)NCCNc2nc(C)cc(N3CCCCC3)n2)cc1Cl | 2 | 10 | -1 | 0 | nt | nt
Cc1ccc2c(c1)-c1c(cnn1CC(=O)NCc1cccnc1)CO2 | 5 | 2 | 2 | 0 | nt | nt
CSc1ccc(CN2CCN(C(=O)c3ccc(F)cc3)CC2)cc1 | 55* | 44* | -1 | 1 | 7 | 12
CCOc1cc(CN2CCC(C(=O)NCCC(C)C)CC2)ccc1O | 12 | 0 | 1 | 0 | nt | nt
O=C(c1coc(=O)c2ccccc12)N1CCN(c2ccccc2F)CC1 | -3 | 8 | 1 | 0 | nt | nt
COc1cccc(CN2CCN(C3CCCC3)CC2)c1 | 65* | -4 | 1 | 0 | -7 | -3
CCCCNC(=O)C1C2C(=O)N(Cc3ccccc3)CC23C=CC1(C)O3 (stereo unspecified) | 10 | -4 | -1 | 0 | nt | nt

High-throughput results (PubChem BioAssay)
